# Measured values from PMC4336329 (PLoS ONE, 2015).
# Screen size: about 310,000 compounds; about 14,000 (4.5%) showed an effect of 50% or more. Effects have a minus sign here. This excerpt belongs to a sample that is enriched for strong results.
# Target: human ether-à-go-go-related gene (hERG) potassium channel (human, UniProt Q12809)
# Assay: primary screen, population patch clamp on CHO cells stably expressing hERG; higher = less effect of the substance
# 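Also: peak tail current of the secondary pulse compared with the same well before compound.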
# Chain of human ether-à-go-go-related gene (hERG) potassium channel (Q12809 whole entry, looked up): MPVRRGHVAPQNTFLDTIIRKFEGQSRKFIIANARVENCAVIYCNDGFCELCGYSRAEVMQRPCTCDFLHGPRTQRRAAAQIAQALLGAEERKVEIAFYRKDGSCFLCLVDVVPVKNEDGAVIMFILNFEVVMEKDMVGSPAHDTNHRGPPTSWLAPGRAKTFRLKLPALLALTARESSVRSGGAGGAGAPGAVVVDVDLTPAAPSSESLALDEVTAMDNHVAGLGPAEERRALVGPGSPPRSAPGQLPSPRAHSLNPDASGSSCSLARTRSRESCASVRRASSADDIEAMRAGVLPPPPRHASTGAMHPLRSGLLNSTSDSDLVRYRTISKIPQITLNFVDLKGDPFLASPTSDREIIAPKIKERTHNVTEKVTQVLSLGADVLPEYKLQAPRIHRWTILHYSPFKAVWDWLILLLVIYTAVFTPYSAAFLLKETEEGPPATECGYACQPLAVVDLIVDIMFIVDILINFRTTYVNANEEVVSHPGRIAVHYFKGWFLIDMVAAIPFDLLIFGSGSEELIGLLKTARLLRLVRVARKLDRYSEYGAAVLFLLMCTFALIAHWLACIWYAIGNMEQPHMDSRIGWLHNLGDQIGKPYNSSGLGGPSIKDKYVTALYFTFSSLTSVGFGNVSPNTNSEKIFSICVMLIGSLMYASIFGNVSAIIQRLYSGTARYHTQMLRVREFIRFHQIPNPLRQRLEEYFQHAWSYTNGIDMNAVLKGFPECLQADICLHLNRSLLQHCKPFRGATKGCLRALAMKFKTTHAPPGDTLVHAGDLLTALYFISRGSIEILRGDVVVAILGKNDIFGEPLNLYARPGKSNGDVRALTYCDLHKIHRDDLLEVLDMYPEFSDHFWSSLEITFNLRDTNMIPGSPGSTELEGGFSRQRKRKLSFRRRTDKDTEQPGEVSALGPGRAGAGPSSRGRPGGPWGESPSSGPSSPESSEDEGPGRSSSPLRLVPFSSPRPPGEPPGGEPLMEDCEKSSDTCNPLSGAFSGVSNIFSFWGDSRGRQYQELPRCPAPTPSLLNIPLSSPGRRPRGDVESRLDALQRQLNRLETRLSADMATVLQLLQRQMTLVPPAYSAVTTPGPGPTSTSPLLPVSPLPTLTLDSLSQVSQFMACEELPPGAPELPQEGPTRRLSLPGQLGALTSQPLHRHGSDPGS
row,Compound,"hERG current change (%, negative = inhibition) at 10uM"
1,CCCNc1c(NS(=O)(=O)c2ccc(Br)cc2)c(=O)oc2ccccc12,-34.7%
2,CCOc1ccc(-n2c(SCc3nc(-c4ccc(C)cc4)no3)nnc2-c2ccncc2)cc1,-73.2%
3,Cc1ccc(S(=O)(=O)N2CCN(C3CCN(Cc4ccccc4)CC3)CC2)cc1.O=C(O)C(=O)O,-76.6%
4,COCCNC(=O)c1cc(-c2ccncc2)nc2ccc(S(=O)(=O)N3CCOCC3)cc12,-32.3%
5,COc1cc(C)c(CN2CCN(C(C)C(=O)NC(C)c3ccccc3)CC2)cc1OC (stereo not drawn),-18.3%
6,O=c1[nH]c(/C=C/c2cccc3ccccc23)nc2ccccc12,36.4%
7,COC(=O)CSc1ncnc2c1sc1nc(-c3ccco3)c3c(c12)CC(C)(C)OC3,3.01%
8,O=c1c2ccccc2nc2n1C(CBr)CS2 (stereo not drawn),15.6%
9,Cc1cc(C)nc(Oc2ccc(Br)cc2Br)n1,19.1%
10,CCN(CC)CCCNC(=O)c1cc(-c2ccc3c(c2)OCO3)on1,-18.8%
11,Cc1ccc(SC2=C(C(=O)O)CCCC2)cc1,4.25%
12,N#Cc1ccc(Cn2c(-c3ccc(F)cc3)noc2=O)cc1,-17.8%
13,CCOc1cc(CNc2ccc3[nH]c(=O)[nH]c3c2)ccc1OCC(=O)NC(C)(C)C,12.4%
14,CCn1c(CNC(=O)COc2ccc(C(C)C)cc2)nnc1SCC(=O)Nc1cc(F)ccc1C,-65.7%
15,c1ccc2cc(OCCN3CCCC3)ccc2c1,-33.1%
16,O=C(COC(=O)c1cccnc1Nc1ccccc1F)NC1CC1,-0.164%
17,CC(=O)NCCn1c(SCc2cc(=O)n3cc(Cl)ccc3n2)nc2ccccc2c1=O,-50.7%
18,CCN1CCCC1CNC(=O)c1ccccc1Cl (stereo not drawn),-10.6%
19,CCCc1nc(SCC(=O)NCc2ccco2)c2c(=O)n(C)c(=O)n(C)c2n1,0.943%
20,CC(C)(C)NC(=O)c1ccc2c(c1)C1C3CCC(C3)C1C(c1ccccc1)N2 (stereo not drawn),5.59%
21,Cl.c1ccc2c(c1)N1CCCN=C1N2CCN1CCCCC1,-62.8%
22,O=C(c1ccccc1)N1CCN(c2ncnc3c(-c4ccccc4)nsc23)CC1,6.38%
23,O=C(c1cnn2c(C(F)F)cc(-c3ccccc3)nc12)N1CCc2ccccc2C1,-15.6%
24,CN(C)CCCn1c2c(c(SCC(=O)Nc3ccc4c(c3)OCCO4)nc1=O)CCC2,-12.2%
